Screens deposited in PubChem BioAssay by National Center for Advancing Translational Sciences (NCATS).
Shown are actives, neighbours in structure and some others; about 8.1% of the full set was active somewhere.
SW480 rerep: inducers of DNA re-replication in SW480 colon cancer cells; SW480 DNA re-replication, Hoechst DNA content imaging, 48 h; Potency, µM (highest dose often 46.1 µM), for inactives: top-dose re-replication activation, usual class: activators; hit rate 1.8% among 340,000; AID 624297; further: % of control where 0% means no effect; nearly all actives have a fitted effect of over 55% in size
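Compounds, transferred as 23 nL by pin tool, were incubated with cells for 48 hr; DNA content per nucleus was then quantified by Hoechst staining and fluorescence plate imaging.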
KB-V1 MDR tox: kills drug-selected multidrug resistant KB-V1 cells | Potency, µM (doses to about 46.1 µM), actives largely listed as cytotoxic | hit rate 3.4% among 400,000 | KB-V1 MDR cells viability, CellTiter-Glo, 72 h; further: on the % scale 0 is the no-effect control and ±100 the full control effect; nearly all actives have a fitted effect of over 60% in size
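Luminescent ATP read-out (CellTiter-Glo, 10 min) measures survival of drug-selected KB-V1 MDR cells after 72 h, 37 degrees C compound exposure. Medium: phenol-red-free DMEM, 10% FBS. Values from fitted concentration-response curves.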
KB-3-1 cytotox: kills parental KB-3-1 adenocarcinoma cells; KB-3-1 viability, CellTiter-Glo ATP luminescence, 72 h; Potency, µM (top dose mostly 46.1 µM), hits mostly cytotoxic; hit rate 1.4% among 400,000; further: on the % scale 0 is the no-effect control and ±100 the full control effect; nearly all actives have a fitted effect of over 60% in size
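Cytotoxicity in the drug-sensitive parental line KB-3-1 was scored as loss of CellTiter-Glo luminescence following 72 h incubation with compound. Values come from curve fitting of normalized concentration-response data.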
MCF10A rereplic: induces DNA re-replication in MCF 10a normal breast cells | MCF 10A DNA re-replication, Hoechst nuclear intensity, 48 h | Potency, µM (top dose mostly 46.1 µM), inactives show top-dose activity, positive = re-replication, hits mostly activators | hit rate 2.9% among 350,000; further: % of control where 0% means no effect; nearly all actives have a fitted effect of over 50% in size
ELG1 repair inh: blocks ELG1-dependent DNA repair in HEK293T cells. HEK293T ELG1-luciferase reporter, luminescence, 16 h; DNA damage induced by 5-fluorouridine. Potency, µM (highest dose often 46.1 µM), for inactives: at the top dose activity change, negative = inhibition, hits mostly inhibitors. hit rate 2.3% among 330,000. AID 504467; further: on the % scale 0 is the no-effect control and ±100 the full control effect; nearly all actives have a fitted effect of over 55% in size
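DMSO vehicle served as the neutral condition. Each well held 2,000 cells given 5-fluorouridine plus compound; after 16 hr at 37 °C/5% CO2, ONE-Glo was added and luciferase measured 30 min later.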
Starred values were filed as active, the others as inactive; i = inactive; ? = inconclusive; / = no result shown; ! = not active in a repeat; [ ] = dose if it differs, or a comment. The call rests on the fitted dose curve; in most records, active means well fitted curve in the direction sought with a large enough effect; inconclusive means small, poorly fitted or top-dose-only effect, or another doubt; inactive means no such curve, though single readings can be large; an effect the other way counts as inactive or inconclusive. Potency means the concentration at half of the fitted maximal effect.

SMILES	SW480 rerep	KB-V1 MDR tox	KB-3-1 cytotox	MCF10A rereplic	ELG1 repair inh
O=C(NCc1cccnc1)c1cc(C2CCCN(C(=O)c3ccc4c(c3)CCO4)C2)on1 (stereo unspecified)	/	i	i	/	/
CCn1c(-c2ccccc2)c(C(=O)CCl)c2ccccc21	?	?	i	23µM*	25%
Cc1ccc(NC(=O)CN(c2ccccc2)S(=O)(=O)N(C)C)cc1Cl	/	12µM*	?	/	/
COC(=O)c1ccccc1NC(=O)c1ccc2c(c1)OCCCO2	-4%	i	i	?	?
COC(=O)c1ccc(COc2ccc(C)cc2[N+](=O)[O-])o1	-9%	i	i	1.8µM*	?
COc1ccc(OC)c(-n2c(CN3CCC(C(N)=O)CC3)nc3ccccc3c2=O)c1	0%	i	?	-4%	3%
Cc1ccc(CN2CCN(/N=C/c3ccc(C)s3)CC2)c(C)c1	16µM*	16µM*	i	-68%	2%
CCN(CC(=O)Nc1c(F)cccc1F)C(=O)Cc1n[nH]c(=O)c2ccccc12	1%	i	?	-1%	-2%
Cc1cc(Cl)ccc1OCc1n[nH]c(=S)n1C1CCCCC1	-1%	i	i	26µM*	6%
CC(C)C1C(=O)N(Cc2cn(CC3CCCCC3)nn2)CCS(=O)(=O)N1Cc1ccc(-c2ccc(F)nc2)cc1 (stereo unspecified)	/	?	16µM*	/	/
CCCN(CCC)C(=O)CSc1nc2ccccc2c(=O)n1CC1COc2ccccc2O1 (stereo unspecified)	0%	21µM*	?	?	?
Cc1cc2nc(-c3ccc(SCc4ccccc4C#N)nc3)[nH]c2cc1C	?	21µM*	i	13%	?
Cc1ccc(S(=O)(=O)NCCC(=O)Nc2ccncc2)cc1C	0.65µM*	i	i	12%	-27%
CCCCN(CCCC)S(=O)(=O)c1ccc(N2CCCC2=O)c([N+](=O)[O-])c1	22%	?	i	19%	/
COc1ccccc1Nc1ccc(NC(=O)c2cccc([N+](=O)[O-])c2C)cc1	38%	?	18µM*	-1%	?
O=C(O)CC(NS(=O)(=O)c1ccc(Cl)s1)c1ccccc1 (stereo unspecified)	/	i	i	/	/
O=[N+]([O-])C1=CC=C2C(=NC3(CCCCC3)N2O)C1=NCCO	-5%	i	i	7%	-3%
O=C(CCOc1ccccc1)N1CCN(S(=O)(=O)c2ccccc2F)CC1	3%	21µM*	i	3%	17%
CN(Cc1ccccc1)C(=O)c1ccc(NC(=O)Cc2cccc([N+](=O)[O-])c2)cc1	2%	i	i	6%	0%
O=C1CN=C(Nc2cccc(C(F)(F)F)c2)N1C1CCCC1	?	i	i	16%	-3%
CC1(C(=O)N/N=C/c2ccc([N+](=O)[O-])o2)CC1(Br)Br (stereo unspecified)	4.6µM*	18µM*	?	?	0%
Cc1ccc(-c2nnc(-c3cccc(NC(=O)c4cccs4)c3)o2)cc1	0%	12µM*	i	10%	?
COc1ccc2c(C=Nc3c(C)n(C)n(-c4ccccc4)c3=O)c(O)n(Cc3ccco3)c(=O)c2c1	-1%	i	i	18µM*!	?
O=CNCc1nc2ccccc2n1CCCc1ccccc1	4%	i	i	-1%	-2%
CCN(CC)S(=O)(=O)c1ccc(OC)nc1	-2%	i	i	-3%	2%
SMILES	SW480 rerep	KB-V1 MDR tox	KB-3-1 cytotox	MCF10A rereplic	ELG1 repair inh
CCn1c(/C=C/c2ccccc2)nc2ccccc21	?	?	i	?	?
COc1ccc2[nH]c(C(=O)N3CCC(n4nccc4NC(=O)C4CC4)CC3)c(C)c2c1	-19%	?	i	0%	-5%
CCOC(=O)C1CCN(S(=O)(=O)c2cccc(-c3cn4cc(C)ccc4n3)c2)CC1	-4%[9.22 µM]	i	i	2%	?
COc1cc(C(=O)Oc2cccc(C=O)c2)cc(OC)c1OC	16µM*	i	i	2%	-14%
CCc1ccc(NC(=O)c2ccnc(C(C)(C)C)c2)cc1	-14%	21µM*	i	-3%	-4%
Cc1cc(C)nc(NC(=O)CSc2nnnn2-c2ccccc2)n1	-2%	21µM*	i	1%	?
CC(=O)Nc1cc2nn(-c3ccccc3)nc2cc1Cl	4%	i	i	?	?
COc1ccc(C2CC(c3ccc(C(F)(F)F)cc3)=NN2c2ccc(S(N)(=O)=O)cc2)cc1 (stereo unspecified)	0.52µM*	i	?	?	1%
O=C(NC1CCCCC1)c1c(O)nc2sccn2c1=O	-554%	?	?	8%	?
CN1/C(=C\C(=O)c2cncc(Br)c2)C(C)(C)c2ccccc21	?	?	?	16µM*	16µM*
O=C(NNC(=O)c1ccncc1)Nc1ccc(Br)cc1	-8%	i	i	-25%	/
COc1ccc(C2CC(c3ccccc3F)=NN2c2ccc(S(N)(=O)=O)cc2)cc1 (stereo unspecified)	0.92µM*	i	i	2.1µM*	6%
COc1ccccc1N(CC(=O)Nc1cc(S(=O)(=O)N(C)C)ccc1C)S(=O)(=O)c1cccs1	-2%	i	i	3%	23µM*
O=C(CSc1nccn1Cc1ccccc1)Nc1nc2ccccc2s1	/	i	i	/	/
CC(=O)Cc1nsc(NC(=O)C2Cc3ccccc3C(=O)O2)n1 (stereo unspecified)	-5%	i	i	0%	19%
NC(=NCCc1ccc(Cl)cc1)NS(=O)(=O)c1ccc(F)cc1	-16%	15µM*	?	-11%	?
COc1ccc(-c2cc(C(F)(F)F)nc(SCC(=O)N(C)Cc3cn(C)nc3C)n2)cc1OC	-1%	18µM*	?	?	?
CCOc1ccc(N(CC(=O)NCC2CCCO2)S(=O)(=O)c2ccc(SC)cc2)cc1 (stereo unspecified)	-9%	i	i	-3%	5%
COc1ccc(CCNC(=O)c2ccc(N(C)S(=O)(=O)c3ccc(C)cc3)cc2)cc1OC	-3%	?	?	-4%	?
COc1ccc2sc(-c3ccccc3OC)c(-c3ccc(OC)nc3)c2c1	-4%	i	i	23µM*	?
O=[N+]([O-])c1ccc(-c2ccc(/C=N/Nc3nc(NCc4ccccc4)nc(N4CCOCC4)n3)o2)cc1	9.2µM*	i	i	7.3µM*	?
Nc1ccc(OCc2ccccc2)cc1[N+](=O)[O-]	4%	i	i	6%	/
Clc1ccc(-c2cn3cc(Br)ccc3n2)cc1Cl	1%	i	i	20%	?
CCN(CC)CCn1c(C)nc2c(sc3nc4c(cc32)COC(C)(C)C4)c1=O	-5%	i	i	3%	?
O=C(CSc1nnc(-c2cccs2)n1-c1ccccc1)N1CCCc2ccccc21	16%	16µM*	i	?	?
O=C(CC1S/C(=N/N=C/c2cccnc2)NC1=O)Nc1ccccc1 (stereo unspecified)	-1%	i	i	17%	3%
O=C(Cc1ccc(-n2c(=O)c3ccccc3n(Cc3ccccc3F)c2=O)cc1)NCC1CCCO1 (stereo unspecified)	30%	i	i	?	?
